Several values for one entry are separate records, joined by “and”; a condition that tells them apart may be missing. Identical values can stand only once. Results filed as inconclusive are left out. A number with no mark means an inactive call. Activity calls are given as the source filed them. Calls follow the shape of the dose curve; as a rule, active = well fitted cell-killing curve with a large enough effect in the repeat runs; inconclusive = weak or mixed curves, or effect the other way; inactive = flat fitted curve, though single readings scatter.
test: Caspase-3/7 induction in HepG2 cells by small molecules, qHTS cell viability counter screen (AID 1346981); conditions: CellTiter-Fluor fluorescence, 17 h; series mostly up to 92.4 µM; activity change, negative = cytotoxicity: at the top concentration; also: nearly all actives have a fitted effect of over 30% in size
Text: U.S. Tox21 Program National Center for Advancing Translational Sciences [NCATS] NIH Chemical Genomics Center [NCGC] U.S. Environmental Protection Agency [EPA] National Institutes of Environmental Health Sciences [NIEHS] National Toxicology Program [NTP] U.S. Food and Drug Administration [FDA] Tox21 Assay Overview: Apoptosis is a process of programmed cell death and plays a central role in the development of multicellular organisms. It is a highly regulated process and induces cell death by activating caspases, which are the members of cysteine aspartic acid-specific protease (caspase) family. Caspases involved in apoptosis are classified by their mechanism of action as initiator caspases (caspase-2, -8, -9 and -10) and executioner caspases (caspase-3, -6, and -7). Inhibition of apoptosis results in number of cancers, autoimmune diseases, inflammatory diseases and viral infection. To identify small molecule compounds that induce apoptosis, a homogeneous, luminescent Caspase-Glo 3/7 assay was used. Wild type HepG2 cells were used to screen Tox21 libraries for identifying caspase-3/7 activity inducers. Also cytotoxicity of the compounds was tested in parallel by measuring the cell viability using CellTiter-Fluor assay system in the same wells.
Tox21 Assay Protocol Summary: HepG2 cells were dispensed at 2,000 per well in 5uL of culture medium into white solid bottom 1536-well plates (Corning Life Sciences, Corning, NY) using a Multidrop Combi (Thermo Scientific, Waltham, MA) dispenser. The assay plates were incubated at 37 C and 5% CO2 for 5hr, and then 23nL of compounds dissolved in DMSO and positive control were transferred using a Pintool station ([…], San Diego, CA). The assay plates were incubated at 37C and 5% CO2 for 17hr. For cytotoxicity read, after 16hr incubation at 37C, 1uL CellTiter-Fluor reagent (Promega Corporation, Madison, WI) was added to each well of the assay plates using Flying Reagent Dispenser (FRD, Aurora Discovery, San Diego, CA). After 1hr incubation at 37C and 5% CO2, the fluorescence signal was quantified using a ViewLux plate reader (PerkinElmer, Shelton, CT).
% is scaled to controls: 0 for no effect and ±100 for the full control effect; potency is read from the fitted curve at half-maximal effect.

| Compound | Potency | activity change, negative = cytotoxicity |
| --- | --- | --- |
| Cc1cc(Nc2ccc(O)cc2)ccc1N | 48.3 µM (active) | – |
| Oc1ccc(-c2ccccc2)c(Cl)c1 | – | -2.52% |
| Cc1occc1SSc1ccoc1C | – | -7.22% |
| CCc1cccc(CC)c1NC(=O)C(=O)O | – | 6.63% |
| Cc1cccc(N(C)C)c1 | – | 0.936% |
| Cc1cc(=O)[nH]c(=O)[nH]1 | – | -1.11% |
| CC(=O)Oc1ccc(C2(c3ccc(OC(C)=O)cc3)C(=O)Nc3ccccc32)cc1 | – | -2.92% [at 42.5 µM] |
| Clc1nc2ccccc2s1 | – | 4.61% |
| CCC(C)c1ccccc1 (stereo not given) | – | -5.82% |
| ClC/C=C\CCl | – | 5.06% |
| Cc1cc(C)c(C=O)c(C)c1 | – | 0.837% |
| COC(=O)CC(C)CCC=C(C)C (stereo not given) | – | -0.376% |
| CC1=C(/C=C/C(C)=C/C=C/C(C)=C/C(=O)Nc2ccc(O)cc2)C(C)(C)CCC1 | 55.9 µM (active) and 26.6 µM (active) | – |
| Brc1ccccc1-c1ccccc1 | – | 5.12% |
| C[Si](C)(C)Cl | – | -0.285% |
| COc1cc(C=C2CCC/C(=C\c3ccc(O)c(OC)c3)C2=O)ccc1O | 29.8 µM (active) | – |
| OCCCc1cccnc1 | – | 9.48% |
| NCCCCCCNCCCCCCN | – | -1.85% |
| CCO[Si](CCCSSSSCCC[Si](OCC)(OCC)OCC)(OCC)OCC | – | -1.31% |
| CC(=O)OC1CCCCC1 | – | -1.77% |

| Compound | Potency | activity change, negative = cytotoxicity |
| --- | --- | --- |
| CCCN(CCc1cccs1)[C@H]1CCc2c(O)cccc2C1 | – | -0.511% [at 42.5 µM] |
| CN(C)c1ccc(N=Nc2ccccc2C(=O)O)cc1 | 54.5 µM (active) | – |
| CCCCCCCCCCCCCOP(=O)(O)O | – | 4.81% |
| C=CC(=O)OCCN(CC)CC | – | 1.9% |
| CCC1(c2cnc[nH]2)Cc2ccccc2C1 | – | 0.835% [at 42.5 µM] |
| CCc1cccc(CC)c1N(COC)C(=O)CS(=O)(=O)O | – | 4.61% |
| CCCCN(CCCC)CCC(O)c1cc2c(Cl)cc(Cl)cc2c2cc(C(F)(F)F)ccc12 (stereo not given) | – | -9.91% [at 42.5 µM] |
| O=C1NCN(c2ccccc2)C12CCN(CCCC(c1ccc(F)cc1)c1ccc(F)cc1)CC2 | 26.6 µM (active) | – |
| CC1CCCCC1 | – | 6.38% |
| CC1(C)COCN1 | – | 5.05% |
| OCCN1CN(CCO)CN(CCO)C1 | – | 7.92% |
| C/C=C/c1ccc(OC)c(OC)c1 | – | -3.83% |
| CN1CN(C)CN(C)C1 | – | -0.517% |
| CCc1ccc(C)nc1 | – | 9.14% |
| CCC(=O)CC(C)CC (stereo not given) | – | 6.32% [at 0.349 µM] |
| S=P(N1CC1)(N1CC1)N1CC1 | – | -1.6% |
| CCN=c1cc2oc3cc(NCC)c(C)cc3c(-c3ccccc3C(=O)OCC)c-2cc1C | 2.72 µM (active) and 7.7 µM (active) | – |
| CCc1c(C(=O)O)c(=O)cnn1-c1ccc(Cl)cc1 | – | 3.99% |
| Cc1ccc(N)cc1O | – | -6.48% |
| Cc1cccc(C)c1NC(=O)CN1CCN(CCCC(c2ccc(F)cc2)c2ccc(F)cc2)CC1 | 21.1 µM (active) | – |
